About 83,000 compounds went through this panel and 20% of them were active in at least one assay; those are over-represented in the sample as a whole.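 Single-dose data. Exposure time 48 hours. Values below 10 considered active.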 Unmarked numbers belong to inactive results. Activity calls are given as the source filed them.

This test has as its system HL-60(TB) leukemia. In words: NCI-60 one-dose screen, 48 h (100 = growth as untreated, 0 = no growth, -100 = all killed). The conditions noted are these: 10 µM unless noted.
Take `O=C(O)CCN1CCN(c2cccc(Cl)c2)CC1`: the growth was 97%.
The value for `COc1cc(-c2[nH]ncc2Nc2ccc(Cl)cc2)cc(OC)c1OC` was 42.3%.
As for `Cc1cc(-c2ccc(N=Nc3c(S(=O)(=O)O)cc4cc(S(=O)(=O)O)cc(N)c4c3O)c(C)c2)ccc1N=Nc1cc(S(=O)(=O)O)c2ccccc2c1O`, the figure is 98.7%.
Take `Cc1[nH]c(C(=O)Nc2ccc(C(N)=O)cc2NC(C)C)c(Cl)c1Cl`: the growth was 99.7%.
As for `Cc1ccc(-n2cc(-c3ccccc3)c3c2N=NN2CCN=C32)cc1`, the growth is 101%.
The value for `Oc1cc(/C=C/c2nc(N3CCOCC3)c3cc(Cl)c(Cl)cc3n2)cc(O)c1O` was 99.4%.
The value for `COc1cc(/C=C(/C)C[N+](=O)[O-])ccc1O` was 71.5%; that for `COc1ccc(-c2nc3sc(-c4ccccc4)cn3n2)cc1` was 67.4%.
The value for `COc1cc(NCCN(CC(C)C)CC(C)C)c2ncc(C)cc2c1` was 88.2%.
As to `O=[N+]([O-])c1cccc(C2c3ccccc3Oc3ccccc32)c1`, the growth was 99%.
As for `CN(C)Cc1cc(C(C)(C)CC(C)(C)C)ccc1O`, the figure is 94.4%.
The value for `CCOC(=O)c1sc2nc(-c3cc4ccccc4o3)cc(-c3ccc(Cl)cc3)c2c1N` was 108%; that for `COc1ccccc1-n1c(-c2cc(O)ccc2C)cn2c3c(=O)[nH]c(=O)n(C)c3nc12` was 110%; that for `S=C1CCCCCN1` was 107%.
The value for `Cc1nnc(-c2cc3c(ccc4ccccc43)oc2=O)c2cn(-c3ccc(Cl)cc3)nc12` was 84.4%; that for `Cc1cc(O)c(C2=NN(c3ccc(S(N)(=O)=O)cc3)C(c3ccc(N(C)C)cc3)C2)c(C)c1Cl` (stereo not given) was 24.1%.
Take `O=C(c1ccc(-c2ccccc2)cc1)c1ccc([N+](=O)[O-])cc1`: the growth is 129%.
As for `COc1ccc(/C=C2\SC(=O)N(Cc3cc(=O)oc4ccc(OC)cc34)C2=O)cc1`, the figure is 90.9%.
The value for `CCN(CC)CCNc1ccc(C)c2sc3cc(C)ccc3c(=O)c12` was 64.1%.
Consider `C#CCOc1ccc(C2=NN(C)C3N=C(Cl)c4ncn(C)c4N23)cc1OCC#C` (stereo not given), for which the growth is 98.6%.
The value for `CCOC(=O)CC(C#N)(CC(=O)OCC)C(=O)OCC` was 102%; that for `CC1O[C@@H]2C[C@@](O)([C@H]1O)n1c3ccccc3c3c4c(c5c6ccccc6n2c5c31)C(=O)NC4=O` (stereo not given in full) was 66.6%.
The value for `C[C@H]1[C@H](OC(=O)CCC(=O)O)O[C@@H]2O[C@]3(C)CC[C@H]4[C@H](C)CC[C@@H]1[C@@]24OO3` was -30.5% (active); that for `O=C1CSC(c2ccccc2O)N1c1nnc(Cn2cnnc2)o1` (stereo not given) was 61.1%.
The value for `c1ccc(Cn2cc(-c3nc4ccccc4s3)c3cccnc32)cc1` was 115%; that for `Cc1ccc(C(SCC(N)C(=O)O)(c2ccccc2)c2ccc(C)cc2)cc1` (stereo not given) was -36% (active); that for `COc1ccc(C(=O)/C=C/c2c(C(F)(F)F)nc3sccn23)cc1OC` was -35.6% (active).
In the case of `O=C(Nc1cccc2[nH]c(C(F)(F)F)nc12)c1ccc(F)cc1`, the growth was 49.6%.
As for `Clc1ccc2c(N3CCN(c4ccnc(NC5CCCCC5)n4)CC3)ccnc2c1`, the figure is -13.8% (active); as for `CC(C)OCCCNCC(=O)Nc1ccc(S(=O)(=O)c2ccc(NC(=O)CNCCCOC(C)C)cc2)cc1`, 82.1%.
Consider `CCN=c1sc2c(n1NC(=O)c1cc3ccc1CCc1ccc(cc1)CC3)C(=O)c1ccccc1C2=O`, for which the growth was -18.3% (active).
In the case of `CSC[C@H](NC(=O)COc1cccc2cnccc12)C(=O)NC(Cc1ccccc1)C(O)C(=O)N1CSC[C@H]1C(=O)NC(C)(C)C` (stereo not given in full), the growth was 140%.
Take `O=C(Nc1ccc(Cl)cc1)c1cc(-c2ccc(Cl)cc2)c2sc(=O)[nH]c2n1`: the growth is -53.7% (active).
The value for `CC(=O)N(CCCCCCN(C(C)=O)C(C)=O)C(C)=O` was 108% [100 µM]; that for `CCCCCCCCCCCCCCCCCBr` was 103%.
The value for `C=CCn1c(-c2ccc(-c3nc4ccc(C)cc4[nH]3)cc2)n[nH]c1=S` was 110%.
As for `S=c1ccnc[nH]1`, the figure is 59.3%.
For `ClCCOCCOc1ccc(C2CCCCC2)cc1`, the growth was 105%.
`O=C(CCl)Oc1ccc(OC(=O)CCl)cc1`: the growth was 8.83% (active).
The value for `CCC(C)(C)C1CCC(O)CC1` (stereo not given) was 83.8%.

The record behind these values is PubChem BioAssay (NCI).
